Bioassay records deposited in PubChem BioAssay by National Center for Advancing Translational Sciences (NCATS).
Many of the other results were omitted from the sample, so hits are more common in it than they were.
Methyltransferases: Primary Screen for Target Class Profiling of Small Molecule Inhibitors of Methyltransferases | purified enzyme, MTase-Glo SAH luminescence; hits give low values | actives 3.9% (n = 25,000) | calls only at 40 µM | AID 1745853, 2022; call rule not given here
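Each enzyme was assayed with SAM and its substrate. SAH formation detected by MTase-Glo luminescence; single-point 40 uM screen[…].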
Calls only.

Results for Cc1ccccc1NC(=O)CSc1nnc2n(CC(C)C)c(=O)c3ccccc3n12 ?
Methyltransferases: inactive

Results for Cn1cc(CN[C@H]2C[C@H]3C(=O)NC[C@@H](CCC(=O)NCc4ccccc4)N3C2)c2ccccc21 ?
Methyltransferases: inactive

How did Nc1ncnc2c1ncn2[C@H]1O[C@@H](C(=O)N2CCN(CC(=O)Nc3cccc4c3CNC4=O)CC2)[C@H](O)[C@@H]1O do in these assays?
Methyltransferases: active

Results for C=CC(C)(C)c1[nH]c2cc3c(cc2c1CC1NC(=O)C2CCCN2C1=O)C=CC(C)(C)O3 (stereo not drawn) ?
Methyltransferases: inactive

Results for C=C1C(=O)O[C@@H]2C[C@]3(C)[C@@H](CCC(C)=O)[C@@H]3C[C@H]12 ?
Methyltransferases: inactive

What do the screens show for `Cc1nc(CN(C)c2ncnc3ccc(-c4ccc5c(c4)OCO5)cc23)cs1`?
Methyltransferases: active

How did O=C(NCc1ccc(Cl)cc1)c1ccc2c(=O)[nH]c3c(C(=O)NC4CCCC4)sc(=S)n3c2c1 do in these assays?
Methyltransferases: active

How did O=C(CCc1ccccc1)N1CCCC(CN2CCCC2)CC1 (stereo not drawn) do in these assays?
Methyltransferases: inactive

Results for NNc1nncc2ccccc12 ?
Methyltransferases: inactive

What do the screens show for `CCCn1c(=O)c2ccc(C(=O)NC(C)C)cc2n2c(=O)n(Cc3cccc(Cl)c3)nc12`?
Methyltransferases: inactive

What do the screens show for `CC(C)CCN1C(=O)c2ccc(-c3ccco3)n2CC1(C)C(=O)NC1CCC(C)CC1` (stereo not drawn)?
Methyltransferases: inactive

Results for COc1ccc(CN2CCN(C(=O)CCNC(=O)c3ccc(C(C)(C)C)cc3)CC2)cc1 ?
Methyltransferases: inactive

What do the screens show for `COc1cc(C(=O)O)ccc1NC(=O)[C@@H]1N[C@@H](CC(C)(C)C)[C@](C#N)(c2ccc(Cl)cc2F)[C@H]1c1cccc(Cl)c1F`?
Methyltransferases: active

How did COCCNC(=O)c1cc(N2CCOCC2)cc2c1OCCN2C do in these assays?
Methyltransferases: inactive

How did CCOc1ccccc1C(=O)NC1CCN(c2cc(C)cc(C)c2)C1=O (stereo not drawn) do in these assays?
Methyltransferases: inactive

Results for CC1CC(O)C2(C)C(C(=O)O)=CCCC2C1(C)CCc1ccoc1 (stereo not drawn) ?
Methyltransferases: active

How did CCCC1c2ccc(C)n2CCN1C(=O)Nc1cccc(OC)c1 (stereo not drawn) do in these assays?
Methyltransferases: inactive

Results for O=C(NCC1CC1)c1nc2c(o1)CCN(CCCc1ccccc1)CC2 ?
Methyltransferases: inactive

Results for CCOc1ccc(CCNC(=O)CCn2ccc3cc(S(=O)(=O)N4CCCC4)ccc32)cc1 ?
Methyltransferases: inactive

What do the screens show for `CC(C)C(=O)O[C@@H]1[C@@H](O)[C@@H](O[C@H]2O[C@H](CO)[C@@H](O)[C@H](O)[C@H]2O)O[C@H](CO)[C@H]1O`?
Methyltransferases: inactive

What do the screens show for `O=C(NCc1ccc2c(c1)OCO2)c1n[nH]nc1Nc1ccc(Cl)cc1`?
Methyltransferases: inactive

How did CCOC(=O)c1cc2n(n1)CC(C)(C(=O)NCc1ccc(C)cc1)N(Cc1ccc(C)cc1)C2=O (stereo not drawn) do in these assays?
Methyltransferases: inactive

What do the screens show for `COc1cc([C@H]2c3cc(O)c(OC)cc3C[C@@H](CO[C@@H]3O[C@H](CO)[C@@H](O)[C@H](O)[C@H]3O)[C@@H]2CO)ccc1O`?
Methyltransferases: inactive

How did Clc1ccc(N2CCN(Cc3c[nH]c4ncccc34)CC2)cc1 do in these assays?
Methyltransferases: inactive

Results for COc1ccc(-c2nc3ccccc3[nH]2)cc1 ?
Methyltransferases: active

How did CCCCN1C(=O)c2cc(C(=O)NCCCc3ccccc3)nn2CC1(C)C(=O)NC1CCCC1 (stereo not drawn) do in these assays?
Methyltransferases: inactive

How did COc1ccccc1CNC(=O)C1(C)Cn2c(cc3ccccc32)C(=O)N1Cc1ccccn1 (stereo not drawn) do in these assays?
Methyltransferases: inactive

Results for Cc1nnn2c(C(=O)NCc3ccc(Cl)cc3)cccc12 ?
Methyltransferases: inactive

Results for CCCCOC(=O)COc1cc2oc(=O)cc(-c3ccccc3)c2cc1Cl ?
Methyltransferases: inactive

What do the screens show for `NC(N)=NC(=O)Cc1c(Cl)cccc1Cl`?
Methyltransferases: inactive

How did COCc1ncc(C)n1C1CCN(C(=O)Cc2cccc(F)c2)CC1 do in these assays?
Methyltransferases: inactive

Results for O=C(NC[C@H]1COCc2nc3cc(F)ccc3n21)C1CC1 ?
Methyltransferases: inactive

How did O=C1CCN(S(=O)(=O)c2ccccc2)CCCN(C(=O)c2c[nH]c3ccccc23)CCN1 do in these assays?
Methyltransferases: inactive

Results for CCCCOc1ccccc1-c1cc2n(n1)CC(C)(C(=O)NC1CCCCCC1)N(CC)C2=O (stereo not drawn) ?
Methyltransferases: inactive

What do the screens show for `O=C(C1CC1)N1CCN2C(=O)N(C3CCCCC3)C[C@H]2C1`?
Methyltransferases: inactive

How did Cc1cc(O[C@@H]2O[C@H](COC(=O)CC(=O)O)[C@@H](O)[C@H](O)[C@H]2O)c(C(C)C)cc1O do in these assays?
Methyltransferases: inactive

What do the screens show for `Cc1ccccc1-n1c(Cn2nc(-c3cccc(O)c3)c3c(N)ncnc32)nc2cccc(C)c2c1=O`?
Methyltransferases: active

What do the screens show for `Cc1cnc(CN(C)Cc2cn(-c3ccccc3)nn2)[nH]1`?
Methyltransferases: inactive

What do the screens show for `CON(C)C(=O)[C@H](O)[C@H](Cc1ccccc1)NC(=O)c1cc2cc(Cl)ccc2[nH]1`?
Methyltransferases: inactive

What do the screens show for `C=C1CC[C@@H]2[C@](C)(CO)[C@H](O)CC[C@@]2(C)[C@@H]1CC(=O)C1=CCOC1=O`?
Methyltransferases: inactive

What do the screens show for `CCOc1ccc(CNC(=O)c2cc3n(n2)CC(C)(C(=O)NCc2ccc(F)cc2)N(C)C3=O)cc1` (stereo not drawn)?
Methyltransferases: inactive

Results for Cc1oc2c(c1C(=O)N1CCOCC1)CN(C(=O)c1ccncc1)CC2 ?
Methyltransferases: inactive

What do the screens show for `Nc1ccn(C2CO[C@H](CO)O2)c(=O)n1` (stereo partly drawn)?
Methyltransferases: inactive

Results for NS(=O)(=O)c1ccc(N2CCN(CC[C@@H]3OCCc4ccccc43)CC2)cc1 ?
Methyltransferases: inactive

How did NC(N)=NC(=O)c1nc(Cl)c(N2CCCCCC2)nc1N do in these assays?
Methyltransferases: inactive

Results for CCCN1C(=O)c2c(C(=O)NCc3ccc(C)cc3)ncn2CC1(C)C(=O)NCc1ccc(OC)cc1 (stereo not drawn) ?
Methyltransferases: inactive

Results for NS(=O)(=O)OC[C@@H]1C[C@@H](n2ccc3c(N[C@H]4CCc5ccccc54)ncnc32)C[C@@H]1O ?
Methyltransferases: active

What do the screens show for `COc1ccc(C)cc1NC(=O)CCC[C@@H]1[C@H]2CCCN3CCC[C@@H](CN1C)[C@@H]23`?
Methyltransferases: inactive

How did Cc1ccccc1N1Cc2c(NCc3ccc(F)cc3)ncnc2N(C)CC1=O do in these assays?
Methyltransferases: inactive

What do the screens show for `C=C1C(OC2OC(CO)C(O)C(O)C2O)CC2C(C)(C)C(O)CCC2(C)C1CC/C(C)=C\COC(=O)CC(=O)O` (stereo not drawn)?
Methyltransferases: active
